Screens as filed in PubChem.
Rab9 prom act: qHTS Assay for Rab9 Promoter Activators. Huh7 Rab9 promoter-luciferase reporter, luminescence, 24 h. Potency, µM (titrated, usually from 9.22 µM), inactives show at the highest dose activation, negative = inhibition, hits mostly activators. 2.8% of 320,000 active; further: % of control where 0% means no effect; nearly all actives have a fitted effect of over 60% in size
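Stable Rab9-luc Huh7, 1500 cells/well, 2 h settle; cmpd in DMSO, 24 h, 37 °C/5% CO2; luciferase reagent 10 min RT; luminescence.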
ELG1 genotox: qHTS screen for small molecules that induce genotoxicity in human embryonic kidney (HEK293T) cells expressing luciferase-tagged ELG1. HEK293T ELG1-luciferase reporter, luminescence, 16 h. Potency, µM (top dose mostly 46 µM), for the others: at the top dose activity change, positive = activation, hits mostly activators. 1.3% of 330,000 active. AID 504466, 2011; further: % of control where 0% means no effect; nearly all actives have a fitted effect of over 60% in size
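Genotoxicity was scored as increased ELG1-luciferase reporter signal, measured by ONE-Glo luminescence (30 min, room temperature). Compound or vehicle exposure of the HEK293T reporter cells lasted 16 hr at 37°C.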
NPC1 promoter act: qHTS Assay for NPC1 Promoter Activators; AID 485313, 2010; 2.4% of 320,000 active; Huh7 NPC1 promoter luciferase reporter, 24 h; Potency, µM (titrated, usually from 9.22 µM), inactives show at the top dose activation, actives largely listed as activators; further: % of control where 0% means no effect; nearly all actives have a fitted effect of over 60% in size
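NPC1 promoter–luciferase Huh7 cells; 24 h compound; luminescence.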
FLuc counter: qHTS profiling assay for firefly luciferase inhibitor/activator using purifed enzyme and Km concentrations of substrates (counterscreen for miR-21 project) | Luciferin 4-monooxygenase (Photinus pyralis), P08659 | purified FLuc, Km substrates, luminescence inhibition | Potency, µM (top dose mostly 57.5 µM), inactives show at the top dose activity change, negative = inhibition, hits mostly inhibitors | 6.9% of 360,000 active;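 further: plate controls were vehicle for no effect and reference inhibitor for full effect; nearly all actives have a fitted effect of over 55% in size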
Target sequence (P08659 whole entry, looked up): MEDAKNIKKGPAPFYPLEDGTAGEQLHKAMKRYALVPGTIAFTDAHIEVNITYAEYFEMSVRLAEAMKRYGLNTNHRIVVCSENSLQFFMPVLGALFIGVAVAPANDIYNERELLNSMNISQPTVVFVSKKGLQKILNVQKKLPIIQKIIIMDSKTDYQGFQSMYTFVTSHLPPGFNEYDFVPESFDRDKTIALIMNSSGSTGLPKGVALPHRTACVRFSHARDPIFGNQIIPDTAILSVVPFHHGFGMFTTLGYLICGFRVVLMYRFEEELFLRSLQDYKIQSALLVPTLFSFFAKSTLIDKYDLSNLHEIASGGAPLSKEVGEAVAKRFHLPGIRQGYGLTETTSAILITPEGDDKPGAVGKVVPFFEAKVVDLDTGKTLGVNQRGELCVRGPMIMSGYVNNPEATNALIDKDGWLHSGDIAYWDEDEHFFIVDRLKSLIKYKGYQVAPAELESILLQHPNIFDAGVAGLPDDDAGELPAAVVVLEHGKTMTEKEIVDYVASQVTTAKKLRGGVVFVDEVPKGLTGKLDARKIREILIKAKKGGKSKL
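Biochemical qHTS of compounds, final roughly 60 µM downward over six points, against 10 nM purified firefly luciferase using Km concentrations of substrates (10 uM D-luciferin, 10 uM ATP) in Tris acetate pH 7.5 buffer; luminescence output.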
SMN2 splice enh: qHTS Assay for Enhancers of SMN2 Splice Variant Expression | AID 1458, 2008 | HEK293 SMN2-luciferase splicing reporter, luminescence, 30-36 h | 2.8% of 210,000 active | Potency, µM (doses to about 46.1 µM), for inactives: at the highest dose activity change, positive = activation, actives largely listed as activators; further: % of control where 0% means no effect; nearly all actives have a fitted effect of over 55% in size
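HEK293 cells carry an SMN2 minigene-luciferase reporter in which exon 7 inclusion puts luciferase in frame. Cells were seeded at 2000 cells/well, attached for 10-12 hours, then exposed to compounds for 30-36 hours at 37C before ONE-Glo luminescence.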
An asterisk follows results filed as active; ? = inconclusive; . = no result given. Sampled rows, rich in hits. Any-hit rate of the full collection: about 7.4%. The call rests on the fitted dose curve; in most records, active means well fitted curve in the direction sought with a large enough effect; inconclusive means small, poorly fitted or top-dose-only effect, or another doubt; inactive means no such curve, though single readings can be large; an effect the other way counts as inactive or inconclusive. Potency means the concentration at half of the fitted maximal effect.

SMILES	Rab9 prom act	ELG1 genotox	NPC1 promoter act	FLuc counter	SMN2 splice enh
CC(C)(C)OC(=O)N1CCC[C@H]1C(O)(c1ccccc1)c1ccccc1	.	.	.	.	0.3%
O=C(OCCc1cc2ccccc2c(=O)o1)c1cccs1	0.6%	-0.5%	26.2%	4.26µM*	.
O=c1oc(-c2ccco2)nc2ccccc12	3.3%	1.1%	-10.8%	?	9.0%
O=C(Nc1ccc2c(c1)OCO2)c1ccc(CO)cc1	2.82µM*	?	3.16µM*	9.53µM*	.
c1ccc(-c2nccc(-c3ccco3)n2)nc1	-1.8%	0.5%	0.7%	-18.7%	12.7%
Cn1c(=O)oc2cc(S(=O)(=O)CCC(=O)N3CCN(c4cccc(Cl)c4)CC3)ccc21	.	.	.	-1.9%	.
O=C(O)c1ccc2c(c1)C(=O)N([C@]1(C(=O)O)C[C@H]1c1ccccc1)C2=O	2.1%	.	1.0%	-0.7%	.
Cc1ccnc(NC(=O)c2cc3cc(F)ccc3s2)c1	1.41µM*	?	2.24µM*	2.69µM*	.
C(#CC1CCCCC1)c1ccc2c(c1)COc1c3ccccc3nn1-2	?	19.1%	?	4.78µM*	.
COc1cccc2[nH]c3c(N4CC(C)CC(C)C4)ncnc3c12 (configuration not stated)	-1.0%	-5.9%	-0.8%	-11.6%	-18.0%
ICCc1ccccc1	.	.	.	.	-7.7%
O=C(c1cc(-c2ccccc2Cl)on1)N1CCN(C(=O)c2ccco2)CC1	-2.6%	0.8%	0.9%	19µM*	5.3%
COc1ccc(-c2cn3cc(Cl)ccc3n2)cc1OC	?	?	16.2%	7.57µM*	11.2µM*
CCCOc1ccc(-c2nc(OC)c3ccccc3n2)cc1	3.4%	4.8%	19.5%	13.5µM*	-10.3%
C/C(=N\NC(=O)c1ccc(Cl)cc1)c1cccs1	0.316µM*	2.31µM*	0.562µM*	2.69µM*	3.55µM*
COc1ccccc1NC(=O)c1ccc2nsnc2c1	3.98µM*	?	?	15.1µM*	.
Cc1cc(N/N=C/c2ccc(N(C)C)cc2)nc(NCc2ccccc2)n1	-11.9%	-11.9%	1.6%	10.7µM*	.
CC(/C=N/NC(=O)c1n[nH]c2c1CCC2)=C\c1ccccc1	2.4%	2.31µM*	27.7%	4.78µM*	?
CC1=NOC(=O)/C1=C\c1ccc(-c2ccc(Br)cc2)o1	-2.6%	-3.1%	-11.2%	8.49µM*	-41.3%
COC(=O)CNC(=O)c1cccc(-c2ccc(OC)cc2)c1	14.8%	4.2%	7.7%	19µM*	4.3%
O=C(O)COc1ccc(/C=C/C(=O)c2ccc(C3CCCCC3)cc2)cc1	?	2.9%	?	0.379µM*	.
COc1ccc(-c2noc(-c3ccc(NCc4ccco4)c([N+](=O)[O-])c3)n2)cc1	.	.	.	-18.6%	.
Cc1cccc(NC(=O)C2C3C=CC(C4CC34)C2C(=O)O)c1 (configuration not stated)	0.1%	6.5%	-1.2%	16.9µM*	-29.2%
Cc1csc2nc(COc3ccc(NC(=O)c4ccccc4F)cc3)cc(=O)n12	.	.	.	-2.4%	-4.8%
O=C(Nc1ccc(Cl)cc1)c1ccc2c(c1)OCO2	?	?	0.398µM*	1.35µM*	4.47µM*
CCN(CC)S(=O)(=O)c1cccc(-c2cn3cc(C)ccc3n2)c1	16.2%	?	11.8%	4.78µM*	-29.0%
NC(=O)c1sc2nc3c(cc2c1N)CCC3	?	-8.2%	?	?	?
CCc1ccc(NC(=O)Cn2cnc3sc(C)c(S(=O)(=O)N4CCN(c5ccccc5OC)CC4)c3c2=O)cc1	.	.	.	3.5%	15.5%
COc1cccc(/C=N/NC(=O)Cn2nc(C)c([N+](=O)[O-])c2C)c1O	-14.8%	11.7%	-18.6%	0.7%	.
COc1ccc2nc(SCC(=O)NC(C)(C)C)[nH]c2c1	3.2%	0.0%	1.7%	-0.5%	-15.1%
